The campaign covered roughly 5,500 compounds. About 2,000 (36%) were called active. Not shown: some 18% with an inconclusive outcome. Rule as the data show it: active = normalized growth mostly below about 0.91 (no sharp cut-off); inconclusive = no clear call, values can overlap the other calls; inactive = mostly above about 0.92. The list shows a part of the results.
Test: chemical genetic growth profiling, strain panel (AID 1159580);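 also: tested at 20 µM; growth read once vehicle control cultures reached saturation at 30 °C; 1 = growth at the plate median or of vehicle wells; lower values mean less growth of the strain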
Settings: S. cerevisiae deletion strains, growth OD

Measured: normalized growth

COC(=O)C[C@H]1C(C)(C)C2(Cl)O[C@@]34CC2C(=O)[C@]1(C)C3CC[C@]1(C)C4=CC(=O)O[C@H]1c1ccoc1 (stereo not given in full)
inactive: locus YAL013W, strain DEP1, active compounds read low 1.01 | locus YBR021W, strain FUR4, active compounds read low 0.995 | locus YBR229C, strain ROT2, active compounds read low 1 | locus YCL029C, strain bik1, active compounds read low 1.01 | locus YDL035C, strain GPR1, active compounds read low 1.02 | locus YDL074C, strain BRE1, active compounds read low 0.989 | locus YDL101C, strain DUN1, active compounds read low 0.997 | locus YDL134C, strain PPH21, active compounds read low 0.999 | locus YDL185W, strain tfp1, active compounds read low 0.994 | locus YDL192W, strain arf1, active compounds read low 0.99 | locus YDR101C, strain arx1, active compounds read low 0.993 | locus YDR162C, strain NBP2, active compounds read low 0.971 | locus YDR318W, strain mcm21, active compounds read low 1 | locus YDR388W, active compounds read low 0.993 | locus YDR502C, strain sam2, active compounds read low 0.996 | locus YEL061C, strain CIN8, active compounds read low 1 | locus YER110C, active compounds read low 0.993 | locus YER155C, strain BEM2, active compounds read low 1.01 | locus YER167W, strain BCK2, active compounds read low 1.01 | locus YGL078C, strain dbp3, active compounds read low 0.99 | locus YGL086W, strain mad1, active compounds read low 0.989 | locus YGL248W, strain PDE1, active compounds read low 1 | locus YGR078C, strain PAC10, active compounds read low 0.991 | locus YGR135W, strain pre9, active compounds read low 0.976 | locus YGR252W, strain gcn5, active compounds read low 0.966 | locus YHR030C, strain SLT2, active compounds read low 0.999 | locus YHR079C, strain IRE1 (second series), active compounds read low 0.996 | locus YHR094C, strain hxt1, active compounds read low 0.995 | locus YHR129C, strain ARP1, active compounds read low 1 | locus YHR200W, strain rpn10, active compounds read low 0.992 | locus YIL066C, strain RNR3, active compounds read low 1.01 | locus YIL073C, strain SPO22, active compounds read low 1 | locus YIL125W, strain kgd1, active compounds read low 1 | locus YIR030C, strain dcg1, active compounds read low 0.986 | locus YJL095W, strain BCK1, active compounds read low 0.996 | locus YJL134W, strain LCB3, active compounds read low 1.01 | locus YJL168C, strain set2, active compounds read low 0.987 | locus YJL187C, strain SWE1 (second series), active compounds read low 1 | locus YJR075W, strain HOC1, active compounds read low 1.01 | locus YKL009W, strain mrt4, active compounds read low 0.983 | locus YKL068W, active compounds read low 1.01 | locus YKL085W, strain MDH1 (second series), active compounds read low 0.996 | locus YKL085W, strain MDH1, active compounds read low 0.996 | locus YKR001C, strain vps1, active compounds read low 1 | locus YLR039C, strain RIC1, active compounds read low 1.05 | locus YLR058C, strain SHM2, active compounds read low 1 | locus YLR102C, strain apc9, active compounds read low 1 | locus YLR268W, strain sec22, active compounds read low 1 | locus YLR342W, strain FKS1 (second series), active compounds read low 1.02 | locus YLR371W, strain rom2, active compounds read low 0.996 | locus YLR418C, strain cdc73, active compounds read low 0.96 | locus YML016C, strain PPZ1, active compounds read low 1.01 | locus YML032C, strain rad52, active compounds read low 0.995 | locus YML124C, strain tub3, active compounds read low 0.992 | locus YMR078C, strain ctf18, active compounds read low 1.01 | locus YMR223W, strain ubp8, active compounds read low 0.979 | locus YMR307W, strain GAS1, active compounds read low 0.957 | locus YNL067W, strain RPL9B, active compounds read low 1 | locus YNL153C, strain GIM3, active compounds read low 1 | locus YNL233W, strain BNI4, active compounds read low 0.995 | locus YNL250W, strain rad50, active compounds read low 0.995 | locus YNL271C, strain bni1, active compounds read low 0.998 | locus YNL298W, strain CLA4, active compounds read low 0.99 | locus YNL307C, strain MCK1, active compounds read low 0.991 | locus YNR052C, strain pop2, active compounds read low 0.998 | locus YOL006C, strain TOP1, active compounds read low 1.02 | locus YOL012C, strain htz1 0.78 | locus YOL147C, strain pex11, active compounds read low 0.99 | locus YOR061W, strain CKA2, active compounds read low 1.01 | locus YOR069W, strain VPS5, active compounds read low 1 | locus YOR136W, strain idh2, active compounds read low 0.988 | locus YOR144C, strain elg1, active compounds read low 0.995 | locus YOR184W, strain ser1, active compounds read low 1.01 | locus YOR316C, strain cot1, active compounds read low 0.988 | locus YPL241C, strain CIN2, active compounds read low 1 | locus YPR119W, strain clb2, active compounds read low 0.989 | locus YPR141C, strain kar3, active compounds read low 0.997 | locus YPR163C, strain tif3, active compounds read low 0.991 | locus YPR167C, strain met16, active compounds read low 0.991 | strain wtn01, active compounds read low 1.02
